RecA splice inh: Mtb RecA intein splicing inhibition | 290,000 compounds, 0.75% hits | cell-free RecA intein splicing, fluorescence | P9WHJ3 | inhibition, % (test concentration not listed); in the data active = inhibition above about 30%
Mtb UGM inh: blocks M. tuberculosis UGM enzyme. purified UGM, fluorescence polarization probe displacement. inhibition, % at 10 µM. 320,000 compounds, 0.06% hits. AID 504406; in the data active = inhibition above about 10%, passing the limit was not always enough
Mtb bLac sens: beta-lactam sensitization of Mtb H37Rv; AID 434955; 330,000 compounds, 0.27% hits; inhibition, % at 25 µM; M. tuberculosis H37Rv growth with meropenem, percent inhibition;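 also: growth measured after seven days incubation then overnight dye step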
Rv3671c protease: inhibitors of M. tuberculosis serine protease Rv3671c | P9WHR9 | inhibition, % at 5.96 µM | 320,000 compounds, 0.048% hits; in the data active = inhibition above about 38%;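 also: extracellular domain of Rv3671c used as enzyme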
Target sequence (P9WHR9 whole entry, looked up, the tested form may be a part): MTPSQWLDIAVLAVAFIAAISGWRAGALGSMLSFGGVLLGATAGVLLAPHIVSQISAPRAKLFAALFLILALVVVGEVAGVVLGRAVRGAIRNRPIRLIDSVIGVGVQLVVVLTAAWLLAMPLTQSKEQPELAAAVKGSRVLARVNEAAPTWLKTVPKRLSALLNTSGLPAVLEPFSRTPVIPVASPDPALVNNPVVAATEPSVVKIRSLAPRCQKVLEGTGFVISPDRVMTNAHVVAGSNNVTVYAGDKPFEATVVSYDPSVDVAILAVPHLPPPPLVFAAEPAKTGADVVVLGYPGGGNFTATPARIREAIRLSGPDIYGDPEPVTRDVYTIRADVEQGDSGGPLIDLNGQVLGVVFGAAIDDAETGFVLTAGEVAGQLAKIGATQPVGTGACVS
GDH-TPI counter: GDH-TPI coupled enzyme inhibition counter-screen. GDH-TPI coupled enzyme counterscreen, NADH absorbance. inhibition, % at 4.8 µM. 360,000 compounds, 1.2% hits; in the data active = inhibition above about 30%
FBA Mtb inh: inhibitors of M. tuberculosis fructose-bisphosphate aldolase | P9WQA3 | purified M. tuberculosis FBA, fluorescence read-out | inhibition, % at 1 µM | 360,000 compounds, 2.3% hits | AID 588726; in the data active = inhibition above about 27%
GFP chromo cs: counter-screen GFP chromophore formation inhibition | EC50, µM | shares compounds with RecA splice inh | 2,100 compounds, 83% hits | cell-free GFP chromophore formation, fluorescence
Numbers stand for hits; – = inactive; · = not tested or not shown. Rows were chosen to be rich in hits. Some 4% of all compounds tested hit in one or more screens of this group. Unless noted, no rule for the calls is given here.

SMILES	RecA splice inh	Mtb UGM inh	Mtb bLac sens	Rv3671c protease	GDH-TPI counter	FBA Mtb inh	GFP chromo cs
CN(C)c1ncnc2c1ncn2[C@H]1CN(Cc2ccc3c(c2)OCO3)C[C@@H](CO)O1	·	·	·	·	–	–	·
CC1(C(=O)O)CCCN1C(=O)c1cc2ccccc2s1 (stereo unspecified)	·	·	·	·	–	–	·
CCOc1cc(C2C(C#N)=C(N)Oc3n[nH]c(-c4ccccc4)c32)ccc1O (stereo unspecified)	82.9	–	–	–	–	–	6.4
COc1ccc(-c2cc(=O)oc3cc(OCC(=O)N4C[C@H]5C[C@@H](C4)c4cccc(=O)n4C5)ccc23)cc1	–	–	–	–	–	–	·
CNc1cccc(-c2ccc(C(=O)N3CCOCC3)cc2)n1	·	·	·	·	–	–	·
O=C1Nc2ccccc2C1Cc1ccccn1 (stereo unspecified)	–	–	–	–	–	–	·
Clc1ccc(CCNc2ncnc3c2nnn3Cc2ccccc2)cc1	–	–	–	–	–	–	·
O=C(O)c1ccc(NC2=C(n3nnc4ccccc43)C(=O)c3ccccc3C2=O)cc1	88	–	–	–	–	–	5.6
Nc1nc(-c2ccc(Br)cc2)c(S(=O)(=O)c2ccccc2)s1	80.6	–	–	–	–	–	–
COc1cccc(-c2c(NC(C)=O)n(C)c3ccccc3c2=O)c1	–	–	–	–	–	–	·
CCOC(=O)/C=c1\s/c(=C(\C#N)C(N)=O)n(-c2ccccc2)c1=O	48.9	–	–	–	–	–	24.2
Cc1cc2c(C)nc3ccccc3c2o1	–	–	–	–	–	–	·
Cc1ccc2[nH]c3c(c2c1)CN(C(=O)CN1CCSCC1)CC3	61.3	·	·	·	·	·	0.191
COc1cccc(C(c2c(C)[nH]n(-c3ccccc3)c2=O)c2c(C)[nH]n(-c3ccccc3)c2=O)c1O	66.5	–	–	–	–	–	1.48
O=C(O)/C=C/c1cn(-c2ccccc2)nc1-c1ccccc1	–	–	–	–	–	–	·
COc1cc(C(O)c2nc(-c3cccc(C#N)c3)cs2)ccc1F (stereo unspecified)	·	·	·	·	–	–	·
O=c1cc(-c2ccccc2)nc2c(Cl)cc(Cl)cn12	·	·	·	·	–	–	·
O=C(Cc1cccc2ccccc12)Nc1ccc(Br)cc1C(=O)O	–	–	–	–	–	–	·
COc1ccc(-c2csc(CCN3N=C(C)CC3=O)n2)cc1	86	–	–	–	–	–	4.8
O=C(CCl)N(c1ccccc1)c1c[nH]c2ccccc12	82.4	–	–	–	–	–	8.33
Cn1c(=O)c2c(c3ccccc31)OC(=O)CC2c1cccnc1 (stereo unspecified)	·	·	·	·	–	–	·
O=c1[nH]c(Nc2ccc(F)cc2)cc2ccccc12	64.8	–	–	–	–	–	1.61
NC(=O)c1ccc(NC(=O)COC(=O)c2cc3ccccc3cc2O)cc1	·	–	–	–	–	–	·
CC1=NN(c2ccccc2)C(=O)C1	89	–	–	–	–	–	3.1
CCn1cc(C(=O)N[C@@H](CCSC)C(=O)NC(C)(C)CO)c(=O)c2cc3c(cc21)OCO3	–	–	–	–	–	–	·
SMILES	RecA splice inh	Mtb UGM inh	Mtb bLac sens	Rv3671c protease	GDH-TPI counter	FBA Mtb inh	GFP chromo cs
O=S(=O)(Nc1ccc(NS(=O)(=O)c2ccccc2)c2ccccc12)c1ccccc1	·	·	·	·	–	–	·
COC1(OC)C(/C=C/c2ccc(C)cc2)C(C#N)(C#N)C1(OC)OC (stereo unspecified)	59	–	–	–	–	–	–
CC(=O)Oc1ccc(/C=C2/C(=O)N(c3ccccc3)N=C2C)cc1	92.9	–	–	–	–	–	3.5
CC1=NNC(=O)/C1=C\c1cn(-c2ccccc2)nc1-c1cccs1	97.1	–	–	–	–	–	2.83
CC(=O)C1=C(c2ccccc2)NC(=O)NC1c1ccc(O)c(Cl)c1 (stereo unspecified)	–	–	–	·	–	–	·
CCS(=O)(=O)c1ncc(Cl)c(C(=O)Nc2ccc(S(=O)(=O)N(C)c3ccccc3)cc2)n1	97	–	–	–	–	–	1.6
CCOC1=C2[C@H](c3ccccc3F)N(S(=O)(=O)c3ccc(C)cc3)C[C@H]2n2c(=O)n(-c3ccccc3)c(=O)n2C1	·	·	·	·	·	–	·
CCCOc1ccc(CNC(=S)Nc2ccccc2)cc1Cl	–	–	–	–	–	–	·
O=C(C(Cl)Cl)N1c2ccccc2OCC1c1ccccc1 (stereo unspecified)	72	–	–	–	–	–	35
CCSc1nnc(C)c2ccccc12	–	–	–	–	–	–	·
Cc1nc2c(=O)n(C)c(=O)nc-2n(C)n1	98.3	–	–	–	–	–	0.117
O=C1C(=O)c2ccccc2C(O)=C1CCCCl	59.9	–	–	–	–	–	12
Cc1ccccc1NC1=C/C(=N\S(=O)(=O)c2cccs2)c2ccccc2C1=O	37	–	–	–	–	–	1
COc1ccccc1N(CC(=O)N1CCN(c2ccc(F)cc2)CC1)S(=O)(=O)c1ccc(C)cc1	–	–	–	–	–	–	·
[O-]C1=N/[N+](=C/c2ccccc2)CC1	81	–	–	–	–	–	30
O=C(COC(=O)c1ccccn1)NC1CCCCC1	–	–	–	–	–	–	·
COc1ccc(N2C(=O)C(Cl)=C(N3CCN(Cc4ccccc4)CC3)C2=O)cc1	69	·	·	·	–	–	7.1
COc1cccc(-n2nnnc2S(C)(=O)=O)c1	90.8	–	–	–	–	–	7.27
CC(=O)Nc1ccc(NC(=O)CSc2ncc(C(=O)Nc3ccccc3)c(=O)n2C)cc1	31	–	–	–	–	–	0.11
Cc1ccccc1CS(=O)(=O)c1nnc([C@H](Cc2ccccc2)NC(=O)OC(C)(C)C)o1	41.5	–	–	–	–	–	11.7
COc1ccc([C@@H]2C[C@H]3[C@@H](CN2S(=O)(=O)c2ccccc2)C(=O)C[C@@H](c2ccc(C)cc2)N3S(=O)(=O)c2ccc(C)cc2)cc1	·	·	·	·	–	–	·
O=C1C(=C(I)I)c2ccccc2-c2ccccc21	·	·	·	·	–	–	·
Cn1cc(/C=N/NC(=O)c2ccc(C#N)cc2F)c2ccccc21	–	–	–	–	–	–	·
NS(=O)(=O)c1ccc(CCNC(=O)COC(=O)Cc2c(F)cccc2Cl)cc1	–	–	–	–	–	–	·
CCO/C(C)=N/Oc1cncnc1	·	·	·	·	·	–	·
COCCN1CCN(C(=O)c2cc(COc3ccc(F)c(F)c3)on2)CC1	–	–	–	·	–	–	·
O=c1oc2ccccc2c2[nH]ccc12	–	–	–	–	–	–	·
CCCc1nnc(NC(=O)c2nc(S(=O)(=O)Cc3cccc(C)c3)ncc2Cl)s1	85	–	–	–	–	–	–
O=C(NCCc1ccccc1F)c1cccc2cccnc12	–	–	–	–	–	–	·
CCN(CC(=O)Nc1c(F)cccc1F)C(=O)c1ccc(C#N)cc1	–	–	–	–	–	–	·
